# The supplement of paper PMC12067093, “Discovery and optimisation of a covalent ligand for TRIM25 and its application to targeted protein ubiquitination” (Chemical Science, 2025)
# Of roughly 21,000 targets only a part is listed; those with the largest changes were picked by preference.
# Target: WDR43_Q15061_158_HIVEWNVQTCK (UniProt Q15061)
# Experiment: probe-labelled cysteine peptide fold change vs DMSO (competition) (log2 fold change); higher = less target engagement (more negative = stronger competition)
# Settings: THP-1, incubation time: 4 h
# 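Note: competitive profiling in live THP-1 cells: cysteine peptides tagged with an iodoacetamide desthiobiotin (IA-DTB) probe, intensity after compound treatment relative to DMSO-treated cells.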
# WDR43_Q15061_158_HIVEWNVQTCK, sequence (Q15061 whole entry, looked up): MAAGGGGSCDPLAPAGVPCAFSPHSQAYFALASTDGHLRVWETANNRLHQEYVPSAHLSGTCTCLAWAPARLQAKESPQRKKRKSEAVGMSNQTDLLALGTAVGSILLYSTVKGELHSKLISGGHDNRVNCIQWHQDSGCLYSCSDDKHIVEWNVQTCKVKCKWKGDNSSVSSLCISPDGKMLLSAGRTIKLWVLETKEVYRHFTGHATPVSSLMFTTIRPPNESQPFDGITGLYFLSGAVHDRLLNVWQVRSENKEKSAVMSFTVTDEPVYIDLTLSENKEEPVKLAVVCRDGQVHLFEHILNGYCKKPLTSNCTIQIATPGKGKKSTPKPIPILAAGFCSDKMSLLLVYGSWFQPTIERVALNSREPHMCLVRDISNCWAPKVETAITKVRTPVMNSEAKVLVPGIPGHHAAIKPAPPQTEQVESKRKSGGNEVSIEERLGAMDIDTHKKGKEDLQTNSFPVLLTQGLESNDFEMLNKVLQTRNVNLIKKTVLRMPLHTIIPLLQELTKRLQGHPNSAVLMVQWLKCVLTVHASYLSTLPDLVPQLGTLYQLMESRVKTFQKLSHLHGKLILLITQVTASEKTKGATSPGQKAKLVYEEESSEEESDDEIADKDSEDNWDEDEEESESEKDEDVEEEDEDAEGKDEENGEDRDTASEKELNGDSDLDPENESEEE
structure (smiles),measurement,setting,value
Cc1cc(C(=O)N2CCCN(C(=O)CCl)CC2)ccc1-c1ccccc1 [compound 10],probe-labelled cysteine peptide fold change,10 µM,-0.0124
same,probe-labelled cysteine peptide fold change,50 µM,-0.0233
